Test results taken from PubChem BioAssay (NCI).
Compounds without any hit were thinned out: in the full panel of roughly 79,000, 15% have a hit. Unmarked numbers belong to inactive results. Active and inactive are the calls of the source. Cut-off read from the data, not from the text of the source: active = growth inhibition above about 70%; inactive = the rest.

Assay: NCI Yeast Anticancer Drug Screen. Data for the cln2 rad14 strain (AID 165);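 note: 0% = growth equal to vehicle treated cultures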
Conditions: S. cerevisiae cln2 rad14 strain, at 50.0 µM, active compounds read high
Summary of the method: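 Readout is yeast growth inhibition versus vehicle-treated controls, using a strain with cln2 and rad14 alterations exposed to compound.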

SMILES	growth inhibition
O=Cc1ccccc1C=O	13.6%
C1=CCN([B-](c2ccccc2)[C+]2CCCCC2)C=C1	2.1%
CC/C(=C(\c1ccccc1)c1ccc(OCC[N+](C)(C)C)cc1)c1ccccc1	91% (active)
O=S(=O)(c1cccc(C(F)(F)F)c1)N1c2ccccc2-n2cccc2C1c1cccnc1 (configuration not stated)	93.9% (active)
Nc1ccc2c(c1)C(=O)c1c(F)cccc1-2	21.9%
CN(C)/C(=N/C(=S)Nc1ccccc1)SCc1ccccc1	98.8% (active)
CCN(CC)C(=S)N/N=C(\C)c1ccccc1O	89.3% (active)
CC(C)OC(=O)NNc1cc(Cl)ccc1Cl	26%
CC(C)CCC[C@@H](C)[C@H]1CC[C@H]2[C@@H]3CC[C@H]4C[C@H](N)CC[C@]4(C)[C@H]3CC[C@]12C	19.2%
O=C1c2ccccc2-c2ccc(N=Cc3ccccc3)cc21	6.45%

Assay: NCI Yeast Anticancer Drug Screen. Data for the bub3 strain (AID 167)
Conditions: S. cerevisiae bub3 mutant strain, at 1.2 µM, active compounds read high
Summary of the method: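 Yeast carrying a defined mutation is treated with each compound, and growth is compared with that of vehicle-exposed cells to give inhibition.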

SMILES	growth inhibition
COc1ccc2nc3cccc([N+](=O)[O-])c3c(NCCNCCN(C)C)c2c1	-5%
Cc1cccc(/C=N/NC(=S)NC2CCCCC2)n1	-6%
COC(=O)C(=O)c1c(-c2ccc(Cl)c(Cl)c2)[nH]c2[nH]n(-c3ccccc3)c(=O)c2c1=O	-3%
c1ccc([P+](CCN2Cc3ccccc3C2)(c2ccccc2)c2ccccc2)cc1	7%
Cc1cc(C)c2[s+]snc2c1	-4%
CC(C)(Br)C(=O)/C=C/c1ccccc1	-3%
Cc1ccc(S(=O)(=O)NC(=O)C2C(=O)CC3(CCCCC3)CC2=O)cc1	-5%
NC(=S)N1N=C2c3ccccc3CC[C@H]2[C@@H]1c1ccc(Cl)cc1	-12%
O=[N+]([O-])/C=C/c1cc2ccc3ccccc3c2[nH]1	12%
O=C1C(=C2CCCC2)CCC1CN1CCCCC1 (configuration not stated)	8%
OC(CC(O)(C(F)(F)F)C(F)(F)F)c1ccc(C(O)CC(O)(C(F)(F)F)C(F)(F)F)cc1 (configuration not stated)	-2%
COc1cc2c(cc1OC)[C@@H](Nc1ccc(C#N)cc1)C1COC(=O)[C@@H]1C2c1cc(OC)c(O)c(OC)c1 (some centres not stated)	-32%
O=c1cccccc1[O-].O=c1cccccc1[O-].O=c1cccccc1[O-].[Eu+3]	1%
O=C1c2ccccc2C(=O)c2sc(Nc3ccccc3Cl)nc21	-4%
NC(CCCCCCCCCCCCC(N)C(=O)c1ccccc1)C(=O)c1ccccc1 (configuration not stated)	-3%
CC1=C(C)C(=O)C2=C(OCCO2)C1=O	0%
c1ccc(-c2cc(C3CO3)c3ccccc3n2)cc1 (configuration not stated)	2%
S=C1C(=Nc2ccccc2)N(c2ccccc2)/C(=N\c2ccccn2)N1c1ccccc1	-7%

SMILES	growth inhibition
CCC(OC(C)=O)C1CC(C(C)C)CCC1C (configuration not stated)	-2%
CC(C)=CCc1c2c(c(O)c3c(=O)c(-c4ccc(O)c(O)c4)coc13)C=CC(C)(C)O2	-29%
O=C(NC(N1CCN(c2cc3c(cc2F)c(=O)c(C(=O)O)cn3C2CC2)CC1)(C(F)(F)F)C(F)(F)F)c1ccccc1	0%
Fc1cc(F)c(F)c(S)c1F	-9%
COc1ccc2cc3c4cc5c(cc4cc[n+]3cc2c1OC)OCO5	6%
CCCCCCCCNCCCCCCCC	33%
Nc1cc(Cl)ccc1Nc1ccccc1	-21%
O=C(/C(=C/c1ccc(O)cc1)c1ccccc1)c1ccccc1	22%
O=Cc1ccccc1C=O	6%
C1=CCN([B-](c2ccccc2)[C+]2CCCCC2)C=C1	2%
CC/C(=C(\c1ccccc1)c1ccc(OCC[N+](C)(C)C)cc1)c1ccccc1	-3%
O=S(=O)(c1cccc(C(F)(F)F)c1)N1c2ccccc2-n2cccc2C1c1cccnc1 (configuration not stated)	-27%
Nc1ccc2c(c1)C(=O)c1c(F)cccc1-2	-11%
CN(C)/C(=N/C(=S)Nc1ccccc1)SCc1ccccc1	-4%
CCN(CC)C(=S)N/N=C(\C)c1ccccc1O	-21%
CC(C)OC(=O)NNc1cc(Cl)ccc1Cl	4%
CC(C)CCC[C@@H](C)[C@H]1CC[C@H]2[C@@H]3CC[C@H]4C[C@H](N)CC[C@]4(C)[C@H]3CC[C@]12C	-2%
O=C1c2ccccc2-c2ccc(N=Cc3ccccc3)cc21	-6%

Same assay, conditions: S. cerevisiae bub3 mutant strain, at 3.7 µM, active compounds read high

SMILES	growth inhibition
COc1ccc2nc3cccc([N+](=O)[O-])c3c(NCCNCCN(C)C)c2c1	4%
Cc1cccc(/C=N/NC(=S)NC2CCCCC2)n1	-3%
COC(=O)C(=O)c1c(-c2ccc(Cl)c(Cl)c2)[nH]c2[nH]n(-c3ccccc3)c(=O)c2c1=O	-2%
c1ccc([P+](CCN2Cc3ccccc3C2)(c2ccccc2)c2ccccc2)cc1	39%
Cc1cc(C)c2[s+]snc2c1	-4%
CC(C)(Br)C(=O)/C=C/c1ccccc1	-7%
Cc1ccc(S(=O)(=O)NC(=O)C2C(=O)CC3(CCCCC3)CC2=O)cc1	23%
NC(=S)N1N=C2c3ccccc3CC[C@H]2[C@@H]1c1ccc(Cl)cc1	9%
O=[N+]([O-])/C=C/c1cc2ccc3ccccc3c2[nH]1	28%
O=C1C(=C2CCCC2)CCC1CN1CCCCC1 (configuration not stated)	10%
OC(CC(O)(C(F)(F)F)C(F)(F)F)c1ccc(C(O)CC(O)(C(F)(F)F)C(F)(F)F)cc1 (configuration not stated)	37%
COc1cc2c(cc1OC)[C@@H](Nc1ccc(C#N)cc1)C1COC(=O)[C@@H]1C2c1cc(OC)c(O)c(OC)c1 (some centres not stated)	-13%
O=c1cccccc1[O-].O=c1cccccc1[O-].O=c1cccccc1[O-].[Eu+3]	1%
O=C1c2ccccc2C(=O)c2sc(Nc3ccccc3Cl)nc21	54%
NC(CCCCCCCCCCCCC(N)C(=O)c1ccccc1)C(=O)c1ccccc1 (configuration not stated)	0%
CC1=C(C)C(=O)C2=C(OCCO2)C1=O	2%
c1ccc(-c2cc(C3CO3)c3ccccc3n2)cc1 (configuration not stated)	-1%
S=C1C(=Nc2ccccc2)N(c2ccccc2)/C(=N\c2ccccn2)N1c1ccccc1	-13%

SMILES	growth inhibition
CCC(OC(C)=O)C1CC(C(C)C)CCC1C (configuration not stated)	-1%
CC(C)=CCc1c2c(c(O)c3c(=O)c(-c4ccc(O)c(O)c4)coc13)C=CC(C)(C)O2	-28%
O=C(NC(N1CCN(c2cc3c(cc2F)c(=O)c(C(=O)O)cn3C2CC2)CC1)(C(F)(F)F)C(F)(F)F)c1ccccc1	-1%
Fc1cc(F)c(F)c(S)c1F	-4%
COc1ccc2cc3c4cc5c(cc4cc[n+]3cc2c1OC)OCO5	19%
CCCCCCCCNCCCCCCCC	49%
Nc1cc(Cl)ccc1Nc1ccccc1	-16%
O=C(/C(=C/c1ccc(O)cc1)c1ccccc1)c1ccccc1	12%
O=Cc1ccccc1C=O	17%
C1=CCN([B-](c2ccccc2)[C+]2CCCCC2)C=C1	-1%
CC/C(=C(\c1ccccc1)c1ccc(OCC[N+](C)(C)C)cc1)c1ccccc1	36%
O=S(=O)(c1cccc(C(F)(F)F)c1)N1c2ccccc2-n2cccc2C1c1cccnc1 (configuration not stated)	1%
Nc1ccc2c(c1)C(=O)c1c(F)cccc1-2	-4%
CN(C)/C(=N/C(=S)Nc1ccccc1)SCc1ccccc1	-2%
CCN(CC)C(=S)N/N=C(\C)c1ccccc1O	-7%
CC(C)OC(=O)NNc1cc(Cl)ccc1Cl	-1%
CC(C)CCC[C@@H](C)[C@H]1CC[C@H]2[C@@H]3CC[C@H]4C[C@H](N)CC[C@]4(C)[C@H]3CC[C@]12C	-4%
O=C1c2ccccc2-c2ccc(N=Cc3ccccc3)cc21	-3%
